# Screening results as filed in PubChem.
# A selection: hits, their analogues and other compounds. The true share with any hit is near 12%.
# G9a block – qHTS Assay for Inhibitors of Histone Lysine Methyltransferase G9a; Histone-lysine N-methyltransferase EHMT2 (Homo sapiens), Q96KQ7; G9a H3K9 monomethylation, AlphaScreen, 2 h; Potency, µM (doses to about 102 µM), for the others: at the top dose activity, negative = inhibition, hits mostly inhibitors; actives 8.8% (n = 350,000); AID 504332, 2011; note: % is set by controls: 0 for no effect and ±100 for the full control effect; nearly all actives have a fitted effect of over 75% in size
# Target sequence (Q96KQ7 913-1193 limits assumed): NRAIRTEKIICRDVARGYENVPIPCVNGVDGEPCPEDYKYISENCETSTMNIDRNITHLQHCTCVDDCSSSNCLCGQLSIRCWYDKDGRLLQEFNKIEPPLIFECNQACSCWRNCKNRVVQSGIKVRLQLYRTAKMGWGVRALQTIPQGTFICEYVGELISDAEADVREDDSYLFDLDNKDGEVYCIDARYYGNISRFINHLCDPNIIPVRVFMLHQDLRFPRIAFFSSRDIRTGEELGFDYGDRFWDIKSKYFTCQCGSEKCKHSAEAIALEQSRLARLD
#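 Readings reflect AlphaScreen signal from monomethyl-H3K9 antibody detection. HMT at 20 nM; substrate b-H3K9 500 nM; cofactor SAM 20 uM; 2 h RT reaction; compounds tested as titrations in qHTS with 15 min preincubation.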
# BAZ2B inh – qHTS Assay for Inhibitors of BAZ2B; Bromodomain adjacent to zinc finger domain protein 2B (Homo sapiens), Q9UIF8; AlphaScreen BAZ2B-H3K14Ac peptide displacement; Potency, µM (top dose mostly 114 µM), for inactives: top-dose activity change, negative = inhibition, most hits filed as inhibitors; actives 4.4% (n = 360,000); note: % is set by controls: 0 for no effect and ±100 for the full control effect; nearly all actives have a fitted effect of over 60% in size
#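 Compounds, titrated to a top concentration of 110 uM, were incubated 30 min at room temperature with preformed BAZ2B/acetyl-K14 H3 peptide complex (50 nM each). Proximity signal was measured by AlphaScreen after 20 min with beads.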
# HP1b binding inh – HTS for Inhibitors of HP1-beta Chromodomain Interactions with Methylated Histone Tails. Chromobox protein homolog 1 (Homo sapiens), P83916. Potency, µM (titrated, usually from 114 µM), for the others: at the top dose activity change, negative = inhibition, hits mostly inhibitors. actives 0.56% (n = 390,000). AID 540317, 2011. AlphaScreen HP1-beta / biotin-H3K9me3 peptide binding; note: nearly all actives have a fitted effect of over 70% in size
# Target sequence (P83916 whole entry, looked up): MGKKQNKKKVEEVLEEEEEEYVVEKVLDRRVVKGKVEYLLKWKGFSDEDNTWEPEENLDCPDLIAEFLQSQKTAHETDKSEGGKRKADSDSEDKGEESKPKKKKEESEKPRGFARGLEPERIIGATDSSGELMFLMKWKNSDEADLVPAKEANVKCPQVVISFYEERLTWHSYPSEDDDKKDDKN
#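 Compound inhibition of the preformed complex between 50 nM HP1-beta and 50 nM biotinylated H3K9me3 peptide was read by AlphaScreen. Buffer was PBS pH 7.4 with 0.01% Tween-20. Incubations ran 30 min at room temperature, with 10 ug/mL donor/acceptor beads.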
# L3MBTL1 block – qHTS Assay for the Inhibitors of L3MBTL1; AlphaScreen L3MBTL1–H3K9me1 peptide binding; actives 0.66% (n = 230,000); Potency, µM (series often up to 57.1 µM), without a hit: at the top dose activity, negative = inhibition, actives largely listed as inhibitors; Lethal(3)malignant brain tumor-like protein 1 (Homo sapiens), Q9Y468; note: % is set by controls: 0 for no effect and ±100 for the full control effect; nearly all actives have a fitted effect of over 60% in size
#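 Read-out is AlphaScreen signal from streptavidin donor and nickel chelate acceptor beads (10 ug/mL final each) bridging L3MBTL1 (50 nM) and biotinylated K9-monomethylated H3(1-15) peptide (75 nM), after 30 min compound exposure at room temperature.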
# Sfp inh – qHTS Assay for Inhibitors of Bacillus subtilis Sfp phosphopantetheinyl transferase (PPTase); AID 1490, 2009; actives 3.5% (n = 310,000); Potency, µM, for the others: largest response in the series, negative = inhibition, hits mostly inhibitors; Biochemical Sfp PPTase activity, qHTS; 4'-phosphopantetheinyl transferase ffp (Bacillus subtilis), Q9F4F7;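 note: the enzyme is Sfp with the accession as filed and its product quenches rhodamine fluorescence; 0% = enzyme reaction without inhibitor and -100% = no enzyme wells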
#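 Sfp 15 nM + cpd, 15 min RT; start w/ rhodamine-CoA 5 uM, BHQ-2-YbbR 12.5 uM (final); 50 mM Hepes pH 7.6, 10 mM MgCl2, 0.01% NP-40, 0.01% BSA; read 525/598 nm at 0 and 30 min.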
# JMJD2A Tudor inh – qHTS Assay for Inhibitors of JMJD2A-Tudor Domain; Lysine-specific demethylase 4A (Homo sapiens), O75164; AlphaScreen JMJD2A-Tudor / H3K4me3 peptide binding; Potency, µM (top dose mostly 114 µM), for inactives: at the highest dose activity change, negative = inhibition, usual class: inhibitors; actives 4.4% (n = 390,000); note: % is set by controls: 0 for no effect and ±100 for the full control effect; nearly all actives have a fitted effect of over 50% in size
# Starred values were filed as active, the others as inactive; ? = inconclusive; · = no result given; [ ] = another dose, or the depositor's remark. Calls come from the whole dose curve; as a rule, active = well fitted curve in the direction sought with a large enough effect; inconclusive = small, poorly fitted or top-dose-only effect, or another doubt; inactive = no such curve, though single readings can be large; an effect the other way counts as inactive or inconclusive. Potency is the fitted concentration of half-maximal effect.
SMILES,G9a block,BAZ2B inh,HP1b binding inh,L3MBTL1 block,Sfp inh,JMJD2A Tudor inh
Nc1ccc(Oc2ccc(Br)cc2)cc1,-10%[59 µM],40µM*,?,-18%,31%,?
COc1cccc(NC(=S)NN=C2CCCCCC2)c1,10µM*,56µM*,-34%,-1%,-15%,?
CC(C)(C)c1ccc(Cc2n[nH]c(=S)[nH]c2=O)cc1,23%[2.33 µM],2%,36%,·,18%,-8%
O=C(CNC(=O)c1ccc2c(c1)OCO2)Nc1ncccc1O,?,?,5%,-7%,·,56µM*
Cc1ccccc1-c1nnc(CN2CCN(c3cccc(C)c3C)CC2)o1,-6%[59 µM],16%,48%,·,·,7%
CCOC(=O)c1ccc(NC(=O)Nc2c[nH]c(=O)[nH]c2=O)cc1,-24%[59 µM],-7%,58%,·,·,-19%
Cc1ccc(C(=O)N2CCCC(Nc3ccc(C(C)C)cc3)C2)cn1 (stereo not given),40µM*,-19%,47%,·,6%,-17%
COc1ccc(CNC(=O)CCc2ccc(S(=O)(=O)N3CCCCCC3)cc2)cc1,5%[2.33 µM],1%,30%,-4%,·,-3%
CCCC(=O)C1=C(c2cccc(OC)c2)N(C(=O)CCC)n2c(C)nnc2S1,16%[59 µM],62%,82%,·,·,55%
Cc1cc(C(=O)NNC(=O)/C=C/c2ccco2)c(C)o1,22µM*,?,?,7.9µM*,·,45µM*
CCN1CCN(C(c2ccc(SC)cc2)c2c(O)cc(C)n(Cc3ccco3)c2=O)CC1 (stereo not given),?,-13%,-13%[57 µM],·,·,79µM*
Cc1cc(Cl)ccc1NNC(N)=S,20µM*,-31%,-7%,·,50µM*,-23%
CN(C)S(=O)(=O)c1cccc(C(=O)N2CCc3ccccc32)c1,-2%[59 µM],5%,-11%,-1%,9%,-4%[11.4 µM]
COc1ccccc1NC(=S)Nc1cccc2cnccc12,25µM*,2%,-23%,4%,45µM*,-28%
Cc1ccc(NC(=O)c2cc(N3C(=O)C=CC3=O)ccc2Cl)cc1C,1.6µM*,?,?,?,14µM*,10µM*
COc1ccc(OC)c(CNC(=O)C2CCN(S(=O)(=O)c3ccc4[nH]c(=O)oc4c3)CC2)c1,7%[59 µM],-14%,-2%,·,·,-29%
Cc1ccc(Cl)cc1-n1ncc2c(NCCC3=CCCCC3)ncnc21,37%[59 µM],11%,40%,·,·,3%
CCc1ccc(NC(=O)CCc2nc3sc4c(c3c(=O)[nH]2)CCCC4)cc1,-34%,-37%,30%,?,·,-30%
CCc1cccc(C)c1NC(=O)CNCc1ccccc1,18µM*,56%,?,26%,-13%,8.9µM*
COC(=O)c1c(NC(=O)COC(=O)c2ccc(NC(=O)CC#N)cc2)sc2c1CCCCC2,-2%[59 µM],45µM*,-17%,?,-24%,45µM*
O=[N+]([O-])c1ccc2c(c1)nc1n2CCN(CC2CCCO2)C1 (stereo not given),-21%[59 µM],-13%,54%,2%,16%,-11%
Cc1ccc(CCNC(=O)CN(c2ccc(C(C)C)cc2)S(=O)(=O)c2c(C)nn(C)c2C)cc1,1%[59 µM],-5%,32%,·,·,-16%
CCOC(=O)c1ccc(-n2c(CN3CCOCC3)nc3ccc([N+](=O)[O-])cc3c2=O)cc1,45µM*,-18%,43%,·,-28%,-18%
CCOC(=O)COc1ccc(/C=C2/C(=O)NN(c3ccc(F)cc3)C2=O)cc1OC,-6%[0.501 µM],-9%,14%,-9%[2.29 µM],?,?
NS(=O)(=O)c1ccc(NC(=S)NCCc2ccccc2)cc1,11µM*,-25%,-25%,-4%,7.9µM*,-27%
SMILES,G9a block,BAZ2B inh,HP1b binding inh,L3MBTL1 block,Sfp inh,JMJD2A Tudor inh
COC1=C(N)C(=O)c2nc(-c3nc(C(=O)O)c(C)c(-c4ccc(OC)c(OC)c4O)c3N)ccc2C1=O,?,2%,-23%,20µM*,3.5µM*,89µM*
Cc1cc2n(n1)CCC(=O)N2Cc1ccc(C(=O)Nc2ccc(Br)c(C)c2)cc1,-33%[59 µM],-12%,15%,·,·,-5%
O=C(Nc1ccccc1N1CCOCC1)c1ccc2c(c1)OCCO2,·,-2%,25%,·,19%,-12%
CC1(C)C2CCC(C2)C1(C)NC(=O)CNC1CCCCC1 (stereo not given),13µM*,50µM*,-26%,16%,-7%,-34%[11.4 µM]
CCNc1nc(NC(N)=S)nc(NC(C)(C)C)n1,3.5µM*,1%,?,2%,32µM*,-5%
CCN1C(=O)/C(=C2\C=Cc3ccccc3N2CC)SC1=S,?,8.9µM*,3.2µM*,?,-29%,2.8µM*
COc1ccc(CN2CCCC(C(=O)N3CCc4ccccc4C3)C2)cc1OC (stereo not given),?,89µM*,-7%,·,-21%,22µM*
CN(Cc1ccco1)c1ccnc(-c2ccccc2C(F)(F)F)n1,0%[0.501 µM],·,·,·,-7%,·
Cc1ccc(S(=O)(=O)N2CC(O)CC2C(=O)OCc2nc3sc(C)c(C)c3c(=O)[nH]2)cc1 (stereo not given),4µM*,-2%,27%,-1%,14%,0%
CCN(CC)CCN1C(=O)C(O)=C(C(=O)c2cc3ccccc3o2)C1c1cccnc1 (stereo not given),89µM*,-2%,50%,4%,6%,-20%[11.4 µM]
Cc1ccc(S(=O)(=O)NC2=C(N3CCN(Cc4ccccc4)CC3)C(=O)c3ccccc3C2=O)cc1,7.1µM*,7.9µM*,8.9µM*,·,4%,7.1µM*
CC(C)(C)c1cc(-c2ccccc2)n[nH]1,·,1%,43%,·,11%,-7%
CCOc1ccc(Oc2ccc(Cl)cc2N)cc1,50µM*,?,47%,9%,5%,1%
CC(=O)Nc1ccccc1-c1nc2ccccc2n(CC(=O)c2ccc(C)c(C)c2)c1=O,-29%[59 µM],-2%,36%,·,·,-4%
Nc1ccc2nc(SCC(=O)N3CCOCC3)sc2c1,0%,-1%,31%,5%,9%,-8%
CCOC(=O)CCCCC(=O)c1[nH]c(=O)[nH]c1C[n+]1ccccc1,?,-8%,·,·,13%,·
Cc1ccc(-c2nnc(Nc3ccc(OCC(N)=O)cc3)c3ccccc23)cc1S(=O)(=O)N(C)C,-4%[59 µM],-19%,29%,·,·,-17%
COc1ccc(CCCc2n[nH]c(=S)n2C)cc1C,11µM*,-24%,?,·,12%,5.6µM*
